# HT1080-NT tox – kills 2HG-producing HT-1080-NT fibrosarcoma cells | AID 686970 | 360,000 compounds, 1.6% hits | Potency, µM (titrated, usually from 46.1 µM), most hits filed as cytotoxic | HT-1080-NT fibrosarcoma viability, CellTiter-Glo ATP luminescence, 48 h;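 further: NT is the 2HG producing partner of a matched IDH1 knockdown line; nearly all actives have a fitted effect of over 55% in size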
#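 Viability by CellTiter-Glo luminescence after 48 h compound exposure at 37C of HT-1080-NT cells (750/well, RPMI, 5% FBS). % activity scaled between DMSO wells and medium-only wells, then curve-fitted and categorized by curve class.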
# TDP1 cell noCPT – qHTS for Inhibitors of human tyrosyl-DNA phosphodiesterase 1 (TDP1): qHTS in cells in absence of CPT; DT40 Tdp1-/- hTDP1 cells, no CPT, ATP luminescence, 48 h; Potency, µM (highest dose often 46.2 µM), most hits filed as inhibitors; 420,000 compounds, 15% hits; further: nearly all actives have a fitted effect of over 55% in size
#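 Seeded 400 DT40-hTDP1 cells/well (vehicle DMSO, no 20 nM CPT); pinned compounds; ≥48 hr at 37 °C; CellTiter-Glo luminescence as viability measure.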
# HT1080 IDH1KD tx – HT-1080 IDH1 knockdown cell toxicity (counter line); HT-1080 IDH1 knockdown viability, ATP luminescence, 48 h; Potency, µM (top dose mostly 46.1 µM), actives largely listed as cytotoxic; 360,000 compounds, 2% hits
#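 IDH1KD HT-1080 cells, 750/well, RPMI + 5% FBS; compound pinned after 2 h settling; 48 h, 37 °C; CellTiter-Glo luminescence; % activity normalised to DMSO and no-cell wells; curves fitted, classed by r2 and efficacy.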
# IL1B secr inh – inflammasome signaling inhibition, IL-1 beta readout; 360,000 compounds, 4.7% hits; AID 743279; THP-1 LPS/ATP IL-1B secretion, AlphaLISA, 16 h; hits give low values; activity change, % at 57.5 µM; in the data active means activity change below about -50%; inconclusive means mostly about -30% to -49%
#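 THP-1 cells pretreated 1 hr with compounds (up to 57.5 uM final), then stimulated with LPS (250 ng/mL final) plus ATP (1.25 mM final); secreted IL-1B measured by AlphaLISA after 16 hr, decreased signal indicating inhibition.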
# DT40 TDP1 CPT – growth inhibition of DT40 Tdp1-/-;hTDP1 cells with camptothecin (screen for TDP1 inhibitors); chicken DT40 Tdp1-/-;hTDP1 cells + 20 nM CPT, ATP luminescence, 48 h; Potency, µM (top dose mostly 46.2 µM), actives largely listed as inhibitors; 420,000 compounds, 12% hits; further: nearly all actives have a fitted effect of over 55% in size
#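 Chicken DT40 Tdp1-/- cells complemented with human TDP1, 400 cells/well, exposed to compounds plus 20 nM camptothecin for at least 48 h at 37 C; viability read as ATP content by CellTiter-Glo luminescence.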
# Hits are given with their value; i = inactive; ? = inconclusive; nt = not tested or not shown; [ ] = dose if it differs, or a comment. A selection: hits, their analogues and other compounds. The true share with any hit is near 19%. Unless noted, the call rests on the fitted dose curve; in most records, active means well fitted curve in the direction sought with a large enough effect; inconclusive means small, poorly fitted or top-dose-only effect, or another doubt; inactive means no such curve, though single readings can be large; an effect the other way counts as inactive or inconclusive.
SMILES,HT1080-NT tox,TDP1 cell noCPT,HT1080 IDH1KD tx,IL1B secr inh,DT40 TDP1 CPT
O=C(Oc1c(CN2CCOCC2)cc(Cl)c2cccnc12)c1ccccc1Br,?,4.61µM,?,i,4.61µM
COc1cc2c(NC3CCN(C)CC3)nc(N3CCCN(C)CC3)nc2cc1OCCCCN(C)C,nt,?,nt,nt,i
CN(C)S(=O)(=O)c1cccc(-c2nn(-c3ccccc3)cc2/C=C(\C#N)c2nc3ccccc3[nH]2)c1,i,5.8µM,i,i,5.17µM
COc1ccc(CN2CCCC(n3cc(C(=O)N4CCCCC4)nn3)C2)cc1OC (configuration not stated),nt,i,nt,nt,i[9.04 µM]
CCCCC1Cc2[nH][nH]c(=O)c2C(c2ccc(Cl)cc2)O1 (configuration not stated),i,i,i,i,i
O=C(NCCN1CCN(C(=O)c2cccc(Br)c2)CC1)C(=O)Nc1ccc(Br)cc1,i,25.9µM,i,i,13µM
COc1cccc(/C=N/N2CCN(C3c4ccccc4-c4ccccc43)CC2)c1O,i,16µM,i,i,?
COc1ccccc1N(C)S(=O)(=O)c1ccc(C(=O)NC(C)(C)C)cc1,i,i,i,i,i
O=C(NNC1=C(C(=O)C(F)(F)F)CCC1)c1ccccc1Cl,14.6µM,1.03µM,?,i,1.3µM
O=C1CCN(CCc2ccccc2)CCN1[C@H](CSc1ccccc1)Cc1ccccc1,i,11µM,i,-64,21µM
CC1=NN(C(=O)Cn2nc([N+](=O)[O-])cc2C)C(O)(C(F)(F)F)C1 (configuration not stated),i,i,i,i,i
O=C(CNc1cccc(S(=O)(=O)N2CCCCC2)c1)Nc1ccc(C(F)(F)F)cc1,i,?,i,i,?
COc1ccc(OC)c(/C(O)=C/C(=O)C(=O)Nc2ccccc2OC)c1,i,18µM,i,i,?
O=C(CCCOc1ccc(Cl)cc1Cl)NCCc1nnc2ccccn12,i,i,i,i,i
O=C1NC(Cc2ccccc2)c2nc3ccc(Cl)cc3c(=O)n2-c2cc3ccccc3cc21 (configuration not stated),i,7.3µM,?,i,?
CCN(CCCNC(=O)c1cc2c(=O)n(C)c3ccccc3c2s1)c1ccccc1,nt,14.6µM,nt,nt,?
Cc1ccc(S(=O)(=O)/N=C2\C=C(Nc3cccc(C(=O)O)c3)C(=O)c3ccccc32)cc1,23µM,?,21µM,-93,?
OCC1(CCc2ccccc2)CCN(Cc2cc(Cl)ccc2O)CC1,i,i,?,-84.8,i
Cc1cc(C)c(S(=O)(=O)NCCc2cc3ccc(C)c(C)c3[nH]c2=O)c(C)c1,i,18µM,i,i,?
CCOC(=O)C1(CCOc2ccccc2)CCN(Cc2cnc(C)s2)CC1,i,21µM,i,i,?
COC(=O)[C@@H]1C[C@@]2(O)[C@@H](O)[C@@H](O)[C@@H](O)C[C@H]2N1Cc1ccc(-c2ccccc2)cc1,i,i,i,nt,?
COc1cc(NS(=O)(=O)c2cc(NC(C)=O)ccc2OC)c(OC)cc1NC(=O)c1ccccc1,i,i,i,i,i
COc1ccc(C)cc1NC(=O)c1ccc(CN2CCN(c3ccccc3)CC2)cc1,i,?,i,i,?
COC(=O)CNC(=O)C(NC(=O)OCc1ccccc1)C(C)C (configuration not stated),i,i,i,i,i
c1ccc2oc(-c3ccc(Nc4nc(N5CCOCC5)nc(N5CCOCC5)n4)cc3)nc2c1,i,i,i,i,i
SMILES,HT1080-NT tox,TDP1 cell noCPT,HT1080 IDH1KD tx,IL1B secr inh,DT40 TDP1 CPT
CN1CCN(c2ncnc3c2c(-c2ccccc2)cn3-c2ccc(F)cc2)CC1,23.1µM,5.17µM,23.1µM,-206.9,18.4µM
Cc1nc2ccc(NS(=O)(=O)c3c(F)cc(F)cc3Br)cc2s1,i,6.5µM,i,i,?
CC(=O)Nc1cccc(NC(=O)Cc2nc(-c3ccccc3)sc2-c2ccc(C)cc2)c1,i,?,?,i,?
O=C(Cc1ccccc1)NNC(=O)c1ccc(NC(=O)c2ccccc2)cc1,i,i,?,i,?
C=CC(=O)Nc1cccc(Oc2ccnc(Nc3ccc(N4CCN(C)CC4)cc3)n2)c1,i,16µM,i,-101,?
O=C(CSc1ccc2nnc(CCNC(=O)c3ccccc3)n2n1)NCc1ccc(F)cc1,i,i,i,i,i
COc1ccccc1N1CCN(c2ncnc3c2c(-c2ccccc2)cn3-c2cccc(C)c2)CC1,nt,?,nt,nt,18.4µM
CCOc1cc(/C=C(/C#N)C(=O)Nc2ccc(O)cc2)cc(Br)c1O,1.84µM,0.92µM,2.31µM,i,0.651µM
CCN(c1ccc(NC(=O)COC(=O)c2ccc(S(=O)(=O)N3CCCC3)cc2)cc1)C(C)C,i,i,i,i,i
O=C1Nc2ccccc2C1Cc1ccccc1 (configuration not stated),i,i,i,i,?
Cc1ccc2nc(SCC(=O)NCC3Cc4cccc(-c5nc(C)cnc5C)c4O3)[nH]c2c1 (configuration not stated),nt,i,nt,nt,i[9.04 µM]
CC(=O)N/N=C/c1c(C)[nH]n(-c2ccccc2)c1=O,i,?,i,i,i
Cc1ccsc1CNC(=O)C1(C)CCCN1CC(C)C (configuration not stated),i,?,i,i,14.6µM
Fc1ccccc1CNCCC(Cc1ccccc1)c1ccc2c(c1)OCO2 (configuration not stated),16µM,?,?,-98,?
Cc1cc(Br)c2[nH]c3c(c2c1)CCCC3=O,i,i,i,i,i
Cc1cc(C)cc(N=c2c([N+](=O)[O-])nn(-c3ccc(Cl)cc3)n2O)c1,i,15µM,i,i,9.2µM
Cn1c(N)c(Sc2ccccc2[N+](=O)[O-])c(=O)n(C)c1=O,i,i,i,i,i
N#CC1=C(Nc2ccccc2Cl)SC(c2ccccc2O)NC1=O (configuration not stated),i,?,i,i,21µM
COc1ccc(OC[C@@H](O)CNC(=O)c2cccc3c2C(=O)c2ccc(Cl)cc2S3(=O)=O)cc1,i,?,i,i,i
COCCNC(=O)CN1C(=O)COc2ccc(S(=O)(=O)N3CCCC3)cc21,nt,i,nt,nt,i
CCOC(=O)CN(C)C(=O)c1cnn(-c2ncc3c(n2)-c2ccccc2CCC3)c1C,nt,?,nt,nt,i[9.04 µM]
COc1cc(-c2nc(Cn3nnc(C(=O)Nc4ccccc4)c3C)c(C)o2)cc(OC)c1OC,nt,26µM,nt,nt,?
Cc1ccc(-c2nc3ccc(Cl)cn3c2Nc2ccccc2)o1,i,?,i,nt,?
Cc1cnc(NC(=O)CCCc2nc3ccccc3s2)s1,?,23.1µM,?,i,14.6µM
CC1Cc2cc(S(=O)(=O)N3CCC(C(N)=O)CC3)ccc2N1C(=O)C1CC1 (configuration not stated),i,i,i,i,i
Cc1cc(C)nc(NC(=NCCc2c[nH]c3ccccc23)NC(=O)Nc2ccc(Cl)cc2)n1,i,23.1µM,?,i,23.1µM
CC1=C(C(=O)N(C(C)C)C(C)C)CC(CC(=O)NC2CC2)C(=O)N1CCC1=CCCCC1 (configuration not stated),i,?,i,i,16µM
Cc1cccc(N2CCN(C3=NC(=O)C(=C4CCCCC4)S3)CC2)c1,i,?,i,i,?
CCNC(=S)N1CCN(c2ccc([N+](=O)[O-])cc2)CC1,i,i,i,i,i
CCOc1ccccc1NC(=O)CSc1ccc2nc(-c3ccccc3)cn2n1,nt,20.6µM,nt,nt,?
